Test [1] in a line: inhibitors of TNFa-induced NFkB p65 translocation, primary screen, imaging, HUVEC, MLSMR starter and 10KST1 sets (AID 438;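 active = inhibition above 20% together with a positive visual image hit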;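 note: compound added about 3h40 before a 20 min TNFalpha stimulation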;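 for inhibition: signal is the nuclear over cytoplasmic p65 intensity ratio per well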). To be noted: HUVEC TNFa-induced p65 nuclear translocation; cell count: measured here: nuclei count (cytotoxicity indicator), at 2.08 µM; inhibition: at 2 µM, stronger effect = higher value, 0% TNFa-plus-vehicle, 100% no-TNFa wells.
The nature of test [2]: reduction of polyQ htt aggregates in cells – imaging, exon1htt(103Q)mCFP cells, high-content imaging, primary screen (AID 483;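 active = visual image review flags a hit and inhibition of aggregation exceeds 20%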;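 note: compound exposure lasted 3 days before fixation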;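 for nuclei count: percent of the per-plate median nuclei count of sample wells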). The settings on record: exon1htt(103Q)mCFP cell line, aggregate imaging, at 2 µM; inhibition of aggregation: stronger effect = higher value; nuclei count: measured here: cell count, toxicity.
The nature of test [3]: endothelial E-selectin expression blockers – imaging, HUVEC, immunofluorescence, MLSMR starter and 10KST1 sets, primary screen (AID 487;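 active = visually confirmed hit in the image check and inhibition above 20%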;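 for inhibition: signal is fraction of cell area covered by stained E-selectin grains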;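 for nuclei count: 100% = median nuclei count of all wells on the same plate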). The settings on record: HUVEC TNFalpha-induced E-selectin immunofluorescence imaging, at 2 µM; inhibition: stronger effect = higher value; nuclei count: measured here: cell number, toxicity.
Test [4] concerns the target Voltage-gated potassium channel subunit beta-2 (Rattus norvegicus) (UniProt P62483). Nature of the test: inhibitors of rat Kvbeta2 reductase activity – biochemical, NADPH fluorescence, primary screen (AID 622;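 active = fluorescence slope higher than the sample average by over 3 SD, cut at about -0.22 in these data, passing the limit was not always enough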;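 note: slope of raw intensity against log time taken from 70 to 1610 s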). To be noted: recombinant KvBeta, 4-cyanobenzaldehyde reduction, at 10 µM, stronger effect = higher value.
Test [5] shares this target. Nature of the test: enhancers of rat Kvbeta2 NADPH turnover – biochemical, NADPH fluorescence, primary screen (AID 623;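 active = NADPH fluorescence slope more negative than the mean of all samples by about 3 SD, 99.7% confidence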;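 note: fluorescence intensity change per second fitted from 20 to 320 s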). The settings on record: Recombinant KvBeta, NADPH fluorescence decrease slope, 10 min; at 10 µM; stronger effect = lower value.
Test [6] concerns the target Alpha-2C adrenergic receptor (Homo sapiens) (UniProt P18825). The test is described as follows: compounds altering alpha2C-coupled GIRK flux – cell-based, HEK293 alpha2C/GIRK1/2, thallium flux, primary screen (AID 624;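 active = fluorescence slope after compound addition differing from the mean of all screened samples at 99.7% confidence, in either direction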;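 note: slope of fluorescence ratio to pre-addition baseline per second over 15 to 24 s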). The settings on record: thallium flux BTC fluorescence, at 10 µM, actives lie on both sides.
A short description of test [7]: blockers of RIG-like receptor reporter activation – cell-based, Sendai virus stimulus, luciferase, 10K MLSCN set, TLR/RLR signaling modifier project, primary screen (AID 602276).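 Note: firefly luciferase from ISG56 promoter only with Renilla not read in this screen; 0% = Sendai virus plus DMSO and 100% = medium plus DMSO without virus.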 The settings on record: HEK293 RL24 IRF3 luciferase reporter, at 10 µM, stronger effect = higher value. Background: A reporter such as luciferase makes a cellular process visible.
The nature of test [8]: TLR3 IRF3 reporter activation blockers – cell-based, poly I:C stimulus, luciferase, 10K MLSCN set, primary screen (AID 602277;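 active = inhibition of the reporter signal at or above 50%; inactive = inhibition below 50%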). To be noted: HEK293-TLR3 RL24 IRF3 luciferase reporter, at 10 µM, stronger effect = higher value.

This is an account of results in PubChem BioAssay.

Calls of active or inactive are those of the source.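 Rule for the calls, unless noted: active = inhibition at or above 50% at 10 µM; inactive = inhibition below 50%.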

By inhibition is commonly meant the change of the read-out against control, counted positive when it falls.

Chain of Alpha-2C adrenergic receptor (Homo sapiens) (P18825 whole entry, looked up): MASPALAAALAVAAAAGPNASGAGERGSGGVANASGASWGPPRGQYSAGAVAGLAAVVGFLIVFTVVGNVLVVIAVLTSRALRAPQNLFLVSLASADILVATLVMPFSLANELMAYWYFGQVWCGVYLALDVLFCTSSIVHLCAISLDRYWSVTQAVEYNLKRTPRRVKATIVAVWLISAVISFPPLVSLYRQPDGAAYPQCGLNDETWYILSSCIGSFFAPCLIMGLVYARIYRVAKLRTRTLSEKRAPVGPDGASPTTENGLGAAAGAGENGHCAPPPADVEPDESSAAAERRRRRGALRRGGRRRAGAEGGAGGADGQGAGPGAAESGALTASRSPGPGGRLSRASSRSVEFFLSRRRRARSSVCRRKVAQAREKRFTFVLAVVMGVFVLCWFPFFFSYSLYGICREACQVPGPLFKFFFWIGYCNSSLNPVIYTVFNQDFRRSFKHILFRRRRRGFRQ
Chain of Voltage-gated potassium channel subunit beta-2 (Rattus norvegicus) (P62483 whole entry, looked up): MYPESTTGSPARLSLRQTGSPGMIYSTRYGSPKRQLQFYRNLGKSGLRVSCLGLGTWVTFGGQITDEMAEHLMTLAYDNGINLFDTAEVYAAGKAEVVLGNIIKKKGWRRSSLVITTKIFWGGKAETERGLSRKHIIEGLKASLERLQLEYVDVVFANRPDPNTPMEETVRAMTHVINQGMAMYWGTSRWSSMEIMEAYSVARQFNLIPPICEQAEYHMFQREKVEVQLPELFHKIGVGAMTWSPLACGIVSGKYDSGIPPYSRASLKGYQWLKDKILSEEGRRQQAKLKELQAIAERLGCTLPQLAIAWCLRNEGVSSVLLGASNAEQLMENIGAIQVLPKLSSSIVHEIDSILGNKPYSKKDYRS

In the case of `CC1CCCN(C(=O)c2cc(F)c(F)cc2Cl)C1` (stereo not drawn), the cell count in test [1] is 888. Further, the inhibition in test [1] is -1.3% (inactive); in test [3], -25.2% (inactive); in test [7], 2.92% (inactive); in test [8] it was 7.68% (inactive). Moreover, in test [2], the inhibition of aggregation was 39.2% (inactive). Also, the nuclei count in test [2] stood at 88.6%; in test [3] it was 94%. In addition, the fluorescence slope in test [4] was -0.617 (inactive). Also, in test [5], the NADPH fluorescence slope is -3.8e-05 (inactive). The slope in test [6] was 0.00409 (inactive).

For `CCOC(=O)CSc1nnc(-c2ccc(Cl)cc2Cl)o1`, the cell count in test [1] amounted to 376. The inhibition in test [1] was 1.9% (inactive); in test [3], -57.5% (inactive); in test [7], 4.99% (inactive); in test [8], 2.18% (inactive). Also, the inhibition of aggregation in test [2] is -9.2% (inactive). For the same compound, the nuclei count is 93.8% in test [2] and 116% in test [3]. Also, the fluorescence slope in test [4] is -0.405 (inactive). Besides, the NADPH fluorescence slope in test [5] is -2.6e-05 (inactive). Also, the slope in test [6] is 0.00557 (inactive).

Regarding `COc1ccc(NC(=O)CSc2nc3c(c(=O)n2-c2ccc(F)cc2)SCC3)cc1`, the cell count in test [1] was 596. For the same compound, the inhibition is -5.8% (inactive) in test [1], -11.9% (inactive) in test [3], 17.1% (inactive) in test [7] and 26.3% (inactive) in test [8]. Moreover, the inhibition of aggregation in test [2] is 20% (inactive). Further, the results for the nuclei count in test [2] and in test [3] were 53.8% and 91.5%, respectively. Besides, the fluorescence slope in test [4] was -0.541 (inactive). Besides, the NADPH fluorescence slope in test [5] was -1.7e-05 (inactive). Also, the slope in test [6] is 0.00814 (inactive).

As for `COc1cccc(NC(=O)CSc2nnc(-c3cc(-c4ccccn4)nc4ccccc34)o2)c1`, in test [1], the cell count came to 578. In addition, the inhibition in test [1] is -14.5% (inactive); in test [3] it was -102% (inactive); in test [7], 1.87% (inactive); in test [8], 0.453% (inactive). In test [2], the inhibition of aggregation is -14.5% (inactive). Also, the nuclei count stood at 112% in test [2] and 141% in test [3]. The fluorescence slope in test [4] is -0.57 (inactive). The NADPH fluorescence slope in test [5] is -2e-06 (inactive). Moreover, the slope in test [6] is 0.00553 (inactive).

As to `O=C(OCC(=O)c1ccccc1Br)c1ccccn1`, in test [1], the cell count was 308. Further, the inhibition in test [1] was 2.7% (inactive); in test [3], -10.2% (inactive); in test [7], 3.27% (inactive); in test [8] it was 26.5% (inactive). In addition, the inhibition of aggregation in test [2] is -3.7% (inactive). In addition, the nuclei count in test [2] is 98.4%; in test [3], 95.3%. Besides, in test [4], the fluorescence slope was -0.536 (inactive). Further, the NADPH fluorescence slope in test [5] is -4.2e-05 (inactive). Also, in test [6], the slope was 0.00716 (inactive).

Regarding `Cn1c(Cc2ccccc2)nnc1SCC(=O)N1CCOCC1`, in test [1], the cell count amounted to 492. In addition, the inhibition is -0.8% (inactive) in test [1], -74.1% (inactive) in test [3], 10.3% (inactive) in test [7] and 13.5% (inactive) in test [8]. In addition, the inhibition of aggregation in test [2] was -33% (inactive). The nuclei count turned out to be 103% in test [2] and 123% in test [3]. In addition, the fluorescence slope in test [4] is -0.276 (inactive). Also, the NADPH fluorescence slope in test [5] was -4.7e-05 (inactive). Moreover, the slope in test [6] was 0.00541 (inactive).

For `O=C(CSc1nnc(-c2ccncc2)n1-c1ccc(F)cc1)NC(=O)NCc1ccco1`, in test [1], the cell count was 537. The inhibition in test [1] is -13.7% (inactive); in test [3], -65.7% (inactive); in test [7] it was 10.1% (inactive); in test [8], 15.2% (inactive). Besides, in test [2], the inhibition of aggregation was -9.8% (inactive). Also, the figures for the nuclei count in test [2] and in test [3] were 100% and 149%, respectively. Moreover, the fluorescence slope in test [4] was -0.46 (inactive). In addition, the NADPH fluorescence slope in test [5] is -0.000317 (inactive). For the same compound, in test [6], the slope is 0.00513 (inactive).

Turning to `CC(C)CNc1oc(-c2ccc(F)cc2)nc1C#N`, in test [1], the cell count was found to be 696. The inhibition in test [1] was -2.9% (inactive); in test [3], -41.9% (inactive); in test [7], -4.19% (inactive); in test [8], 2.46% (inactive). Moreover, the inhibition of aggregation in test [2] is -21% (inactive). For the same compound, the nuclei count in test [2] is 108%; in test [3], 118%. Further, the fluorescence slope in test [4] was -0.543 (inactive). In addition, the NADPH fluorescence slope in test [5] is -5e-06 (inactive). For the same compound, the slope in test [6] was 0.00664 (inactive).
